The values below come from PubChem BioAssay AID463173 (ICCB-Longwood Screening Facility, Harvard Medical School, 2010).

Each structure is given as a SMILES string. The campaign covered roughly 52,000 compounds. About 4,300 (8.3%) were called active. Shown is part of a subset that was picked to be rich in actives. A number with no mark means an inactive call. Rule as the data show it: active = survival mostly below about 52% (no sharp cut-off); inactive = mostly above about 56%.

The test system of the experiment is DeltatarO mutant. In words: growth inhibition of S. aureus wild type versus tarO mutant, primary screen, teichoic acid synthesis inhibitors, RN4220, OD600 (AID 463173). As to conditions: OD600, 18 h, hits give low values, screened at 18.75 µg/mL (by protocol).
`COc1ccc(-n2c(SCC(=O)NCc3ccco3)nc3c([nH]c4ccccc43)c2=O)cc1`: the survival was 102%. In the case of `COc1ccc(OC)c(C2CC(=O)Nc3c2c(=O)n(C)c2ncnn32)c1` (stereo not given), the survival is 166%.

In the case of `CCOc1ccc(C(=O)N2CCN(c3ccccc3)CC2)cc1`, the survival is 78%. As to `Cc1ccc(NC(=O)CN2C(=O)C(C)(C)c3ccccc32)cc1`, the survival was 78%. With `COc1cccc(Cn2nnc(C(=O)NCc3ccc(Cl)cc3Cl)c2N)c1`, the survival is 71%. Consider `COc1ccc(-c2c(C)nn3c(-c4ccccc4)cc(C)nc23)cc1OC`, for which the survival was 38% (active).

`CC1C(=O)CC(c2ccco2)NC1c1ccco1` (stereo not given): the survival was 56%. Take `O=c1n(Cc2cccc(F)c2)c2ccccc2c2nc(-c3ccccc3)nn12`: the survival was 33% (active). Turning to `CCOC(=O)c1cnc2ccc(Cl)cc2c1Nc1ccc(N2CCOCC2)cc1`, the survival is 0% (active). Consider `N#C/C(=C/c1ccc(O)cc1)c1nc(-c2ccc(-c3ccccc3)cc2)cs1`, for which the survival was 9% (active).

For `CCCCNc1nc2c(c(=O)n(Cc3ccc(Cl)c(Cl)c3)c(=O)n2C)n1C`, the survival was -10% (active).

`CC(C)c1ccc(NC(=O)C2CCC(CNS(=O)(=O)c3ccc4c(c3)CCCC(=O)N4)CC2)cc1` (stereo not given): the survival was 73%.

Regarding `CCc1ccc(NC(=O)CN2CCN(Cc3ccccc3)S2(=O)=O)cc1`, the survival is 68%.

Turning to `CCOC(=O)Cn1c(=O)oc2cc(S(=O)(=O)NCc3ccc(F)cc3)ccc21`, the survival was 72%. To `Cc1cc(Cl)ccc1NC(=O)CSc1nc2c(c(=O)[nH]1)CCC2` belongs 80%; to `CCOC(=O)c1c(-c2ccccc2)oc2ccc(NS(=O)(=O)c3ccccc3)cc12`, 35% (active). The value for `O=C(CCNS(=O)(=O)c1ccc2c(c1)CCN2C(=O)C1CC1)N1CCN(c2cccc(Cl)c2)CC1` was 122%. The value for `COc1ccc(-c2oc3ncn4nc(-c5ccccc5Br)nc4c3c2-c2ccc(OC)cc2)cc1` was 77%. As to `CCSc1nnc2c(n1)OC(c1cc(OC)c(OC)c(OC)c1)Nc1ccccc1-2` (stereo not given), the survival is 61%. Take `COc1ccc(NC(=O)Cn2c(C)cc3ccccc3c2=O)c(OC)c1`: the survival was 59%. On to `CCOC(=O)c1c(C)oc2nc(C)nc(NCc3ccccc3OCC)c12`, for which the survival is 102%.

In the case of `CCOc1ccc(CC(=O)NCCc2csc(-c3ccc(Cl)cc3)n2)cc1`, the survival was 67%. As for `O=S(=O)(c1ccc(C2CCCCC2)cc1)N1CCN(c2cc(Cl)ccc2Cl)CC1`, the survival was 72%. Consider `COc1ccc(N2CCN(C(=O)c3c(C)nn(-c4ccc(F)cc4)c3-n3cccc3)CC2)cc1`, for which the survival is 69%. To `CCc1ccc(NC(=O)CSc2nc3nccnc3c(=O)n2CCc2c[nH]c3ccccc23)cc1` belongs 88%; to `Cc1ccc2nc(-c3c[nH]c4ccccc34)c(Nc3ccccc3)n2c1`, 78%; to `COc1ccc2cc(CNc3ccc(OC)c(OC)c3)c(=O)n(CC(=O)Nc3ccc(C)cc3)c2c1`, 74%. To `COc1ccc(-c2nc3nc(C)cc(Nc4ccc(C(C)=O)cc4)n3n2)cc1` belongs 54%; to `O=C(NC1CCN(CC(=O)N2CCOCC2)CC1)C1CCCCC1`, 95%; to `Cc1cccc(N2CCN(C(=O)CCn3c(=O)c4cccn4c4cccnc43)CC2)c1C`, 59%. Consider `Cc1ccc2c(c1)cc1c(=O)n(CC(=O)NCc3ccco3)nc(C)n12`, for which the survival is 84%. Consider `CN(C)S(=O)(=O)c1ccc(C(=O)Nc2c(C(=O)Nc3ccc(F)cc3)oc3ccccc23)cc1`, for which the survival was 73%. Consider `Cc1ccccc1C(=O)n1nc(-c2cccnc2)nc1NCc1ccc(F)cc1`, for which the survival is 48%. Consider `Cc1ccc(Cn2c(=O)c3ccccc3n3c(-c4ccccc4)nnc23)cc1`, for which the survival was 86%. Consider `Cc1ccc(-c2n[nH]c3c2C(c2cccc(O)c2)N(c2ccc(C(=O)O)cc2)C3=O)cc1` (stereo not given), for which the survival was 86%. The value for `CCOC(=O)c1cnc2ccc(OCC)cc2c1NCCc1ccc(OC)c(OC)c1` was 116%. In the case of `COc1ccc(NC(=O)C2CCN(S(=O)(=O)c3c(C)noc3/C=C/c3cccs3)CC2)cc1`, the survival was 90%. Turning to `Cc1ccc(CNC(=O)Cc2c(C)c3c(cc(C)c4c(C)coc43)oc2=O)cc1`, the survival was 100%.

Consider `COc1ccc(CCNc2nc3cc(OC)c(OC)cc3c3nc(-c4ccccc4)nn23)cc1OC`, for which the survival was 93%. Turning to `Cc1nn(S(=O)(=O)c2ccc(F)cc2)c(C)c1S(=O)(=O)N1CCCCC1`, the survival is 72%.

Take `CN(C)c1ccc(C(CNS(=O)(=O)c2ccc(Cl)cc2)N2CCCC2)cc1` (stereo not given): the survival was 0% (active). As to `CCCCSCCCNC(=O)C1CCN(Cc2nc(-c3cccc(Br)c3)oc2C)CC1`, the survival is 68%. Take `CCc1ccc(NC(=O)C(=O)NCC(c2cccnc2)N2CCOCC2)cc1` (stereo not given): the survival is 89%. As to `CCOC(=O)c1cnc2cc(C(F)(F)F)ccc2c1N1CCN(c2ccc(F)cc2)CC1`, the survival was 57%. For the molecule `O=C(NCCS(=O)(=O)N1CCN(c2cccc(Cl)c2)CC1)C(c1ccccc1)c1ccccc1`, the survival was 72%.

As to `CC(C)c1ccc2oc(-c3ccc(Cl)c(NC(=O)Cc4ccccc4)c3)nc2c1`, the survival was 116%. The value for `COc1ccc(CNC(=O)c2cnc(N3CCCC3)nc2C)cc1` was 71%; that for `CCOc1ccc(CNC(=O)Cc2ccc(NC(=O)N3CCSc4ncccc43)cc2)cc1` was 96%; that for `COC(=O)c1ccc(C2c3c(-c4ccccc4O)n[nH]c3C(=O)N2Cc2ccncc2)cc1` (stereo not given) was 90%. To `COc1ccc(-c2nnc(Nc3ccc(OCC(N)=O)cc3)c3ccccc23)cc1` belongs 69%.

In the case of `CCN(CC)c1cc(C)c2cc(NC(=O)c3ccc(F)cc3Cl)ccc2n1`, the survival was 39% (active). Consider `COc1ccc(NC(=O)CNC(=O)Cn2c(C)cc3ccccc3c2=O)c(OC)c1`, for which the survival is 62%. Take `Cc1cc2oc(C(=O)Nc3sc4c(c3C(=O)NCc3ccccc3)CCCC4)cc(=O)c2cc1C`: the survival was 39% (active).

With `Cc1ccc2nc(NC(=O)c3cc(=O)c4cc(Cl)ccc4o3)sc2c1`, the survival is 47%. As for `Cc1ccc(Nc2c(C(C)C)c(C)c(C#N)c3nc4ccccc4n23)cc1`, the survival is 62%.

As for `Cc1ccccc1Nc1c(-c2c[nH]c3ccccc23)nc2ccccn12`, the survival is 69%. For the molecule `Cc1ccc2oc(=O)n(CCCOc3ccccc3Cl)c2c1`, the survival was -4% (active). To `COc1ccc(-c2cn3c(n2)sc2cc(C(=O)NCc4ccccc4)ccc23)cc1` belongs 63%; to `Cc1cccc(N2CCN(S(=O)(=O)c3ccc(F)c(C(=O)Nc4cccc(Cl)c4C)c3)CC2C)c1` (stereo not given), 85%. The value for `CC1(C)CC(=O)c2cc(C(=O)Nc3ccc(Br)cc3)c(=O)[nH]c2C1` was 70%.

With `CCOc1ccc2c(c1)sc1nc(=O)n(-c3ccc(Cl)c(Cl)c3)c(=O)n12`, the survival is 88%. Take `COc1ccccc1C(=O)Nc1ccc(C(=O)OCc2cc(=O)n3c4c(sc3n2)CCCC4)cc1`: the survival was 37% (active). Turning to `CCCCNc1nc2c(c(=O)n(C)c(=O)n2C)n1CC(O)COc1ccccc1C` (stereo not given), the survival is 42% (active). Regarding `COc1cc2c(cc1OC)C(COc1ccccc1OC)N(C(=O)COc1ccc(Cl)cc1)CC2` (stereo not given), the survival was 47% (active). Regarding `COc1cccc2cc(-c3nc(-c4cccs4)no3)c(=O)oc12`, the survival was 67%. `Cc1cccc(NC(=O)c2sc(-n3nc(C)c(CCC(C)C)c3C)nc2C)c1C`: the survival is 62%. For `CCN1CCN(c2c(S(=O)(=O)c3ccc(C)c(C)c3)cnc3cc(OC)c(OC)cc23)CC1`, the survival is 75%.

Regarding `Cc1cccc(C(CC(=O)NCC2(c3ccccc3)CCCC2)c2ccccc2)c1O` (stereo not given), the survival was 38% (active).

On to `O=C(NC1CCN(C(=O)Nc2cccc(F)c2)CC1)c1ccco1`, for which the survival is 88%. In the case of `CC(=O)Nc1nonc1-c1nnc(SCC(=O)Nc2cccc(C)c2C)n1-c1ccccc1`, the survival is 61%. Take `CC1CCN(C(=O)CSc2c3c(nc4cc(Cl)ccc24)CCCC3)CC1`: the survival was 5% (active).

Consider `O=C(CSc1nnc(-c2ccc(Cl)cc2)o1)Nc1ccc(F)cc1`, for which the survival is 69%. `CCCCSc1nnc2c(n1)OC(c1ccc(Br)s1)N(C(C)=O)c1ccccc1-2` (stereo not given): the survival was 47%. For `Cc1cc(C)c2oc(C(=O)Nc3c(C(=O)c4ccccc4)oc4ccccc34)cc(=O)c2c1`, the survival is 55%.

Consider `COCCNC(=O)Cn1nc(C)c2c(C)n(-c3ccc(C)cc3)nc2c1=O`, for which the survival was 135%. Take `CCn1c(=O)c(=O)n(CC)c2cc(N3CCCCC3)c(NC(=O)c3cccc(OC)c3)cc21`: the survival was 85%. On to `Cc1ccc(CCNC(=O)CCSCc2ccc(Cl)cc2)cc1`, for which the survival is 82%. `CCC(=O)Nc1ccc(C)cc1-c1nc2ccccc2n(CC(=O)c2ccc(C)cc2)c1=O`: the survival is 68%. Turning to `CCc1nnc(NC(=O)c2sc3nc4ccc(OC)cc4cc3c2N)s1`, the survival was 77%. Regarding `COc1ccccc1N1CCN(S(=O)(=O)c2c(C)sc3ncn(CC(=O)N(C)c4ccc(C(C)C)cc4)c(=O)c23)CC1`, the survival was 67%.

With `Cc1ccc(-c2nc3ncccc3o2)cc1NC(=O)c1ccc(-c2ccc(Cl)cc2)o1`, the survival was 35% (active).

`Cc1cc(C)cc(OCC(=O)NCCN2CCOCC2)c1`: the survival was 67%. Take `COc1ccc(CNC(=O)CN(c2cc(C)cc(C)c2)S(=O)(=O)c2c(C)[nH]c(=O)[nH]c2=O)cc1`: the survival was 86%. To `CCc1nnc(NC(=O)c2c(O)c3ccccc3n(C)c2=O)s1` belongs -1% (active); to `O=C1Nc2c(c(=O)[nH]c(=O)n2-c2ccc(F)cc2)C1(NS(=O)(=O)c1ccc(Cl)cc1)C(F)(F)F` (stereo not given), 59%.

As for `Cc1csc2nc(COc3cccc(NC(=O)c4ccccc4F)c3)cc(=O)n12`, the survival was 123%. Take `CCOc1cccc(C(=O)Nc2ccc3oc(-c4cccnc4)nc3c2)c1`: the survival is 56%.

With `COc1ccc(-c2nc(C(N)=O)c3c(n2)n(-c2ccccc2OC)c(=O)n3C)c(OC)c1`, the survival was 82%.

As for `COc1cccc(CNC(=O)Cc2c(C(=O)O)c(C)cn2C)c1`, the survival was 8% (active).

On to `Cc1oc(-c2ccccc2F)nc1CSCC(=O)NCc1ccccc1`, for which the survival was 41% (active).

In the case of `Cc1ccc(-c2nc3sccn3c2Nc2ccccc2C)cc1`, the survival is 48%. With `CCOc1ccccc1CNC(=O)c1[nH]c2ccccc2c1Sc1ccccc1`, the survival was 72%. Take `CCCSc1ncc(Cl)c(C(=O)Nc2ccc(S(=O)(=O)N(C)c3ccccc3)cc2)n1`: the survival is 54%.

On to `COC(=O)CSc1nnc(-c2ccccc2)n1C`, for which the survival was 97%.

With `Cc1ccc(C)c(NS(=O)(=O)c2ccc3c4c(cccc24)C(=O)N3)c1`, the survival is 52% (active).
